Data on 17 compounds can be found in PubChem BioAssay (NCATS).

Structures are written as SMILES. Records with an inconclusive call do not appear. A number with no mark means an inactive call. The source made the active and inactive calls. The call rests on the fitted dose curve; in most records, active means well fitted cell-killing curve with a large enough effect; inconclusive means small, poorly fitted or top-dose-only effect, or effect the other way; inactive means flat fitted curve, though single readings scatter.

Holding throughout (experiment): Primary qHTS to identify gynecologic anti-cancer compounds using libraries of approved drugs and bioactive compounds (AID 1345084); further: nearly all actives have a fitted effect of over 55% in size
For assay [1], the system named is C33A. To be noted: Gynecologic cancer cell panel viability, ATPlite luminescence, 48 h; series mostly up to 57.5 µM. The essentials:
(§1)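 Measured: luminescence after ATPlite addition (15 min, RT). Exposure: 48 h, 37 C, 5% CO2.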

Assay [2] has as its system CAOV3. Conditions: Gynecologic cancer cell panel viability, ATPlite luminescence, 48 h; series mostly up to 57.5 µM. The essentials: as §1
A general note: Cellular ATP, detected with luciferase, serves as a proxy for viable cell number.

For assay [3], the system named is CASKI. To be noted: Gynecologic cancer cell panel viability, ATPlite luminescence, 48 h; series mostly up to 57.5 µM. A digest of the protocol:
as §1

Assay [4] relates to Es-2. Conditions: Gynecologic cancer cell panel viability, ATPlite luminescence, 48 h; series mostly up to 57.5 µM. The essentials: as §1
The subject of assay [5] is HeLa. Conditions: Gynecologic cancer cell panel viability, ATPlite luminescence, 48 h; series mostly up to 57.5 µM. A digest of the protocol: as §1
Assay [6] concerns Hek293T. To be noted: Gynecologic cancer cell panel viability, ATPlite luminescence, 48 h, control line for the selectivity index; series mostly up to 57.5 µM. A digest of the protocol: as §1
Assay [7] concerns JEG-3. To be noted: Gynecologic cancer cell panel viability, ATPlite luminescence, 48 h; series mostly up to 57.5 µM. A digest of the protocol: as §1
Assay [8] relates to OV90. To be noted: Gynecologic cancer cell panel viability, ATPlite luminescence, 48 h; series mostly up to 57.5 µM. A digest of the protocol: as §1
For assay [9], the system named is SKOV3. Conditions: Gynecologic cancer cell panel viability, ATPlite luminescence, 48 h; series mostly up to 57.5 µM. A digest of the protocol:
as §1

In assay [10] the test system is Tov-21-G. To be noted: Gynecologic cancer cell panel viability, ATPlite luminescence, 48 h; series mostly up to 57.5 µM. The essentials:
as §1

Assay [11] deals with Tov112D. Conditions: Gynecologic cancer cell panel viability, ATPlite luminescence, 48 h; series mostly up to 57.5 µM. A digest of the protocol: as §1
Assay [12] deals with PA-1. Conditions: Gynecologic cancer cell panel viability, ATPlite luminescence, 48 h; series mostly up to 57.5 µM. The essentials: as §1
On the % scale 0 is the no-effect control and ±100 the full control effect; potency means the concentration at half of the fitted maximal effect.

On to `COc1cc2oc(-c3ccc(O)cc3O)cc2c(OC)c1CC=C(C)C`, for which the Potency result in [1], in [2], in assay [3], in assay [4], in assay [5] and in assay [6] was “inactive” in each case. The Potency entry in assay [7], in assay [8], in assay [9], in assay [10] and in assay [11] was “inactive” throughout.
Take `NCc1c[nH]c(=S)n1[C@@H]1CCc2c(F)cc(F)cc2C1`: the Potency result in assay [1], in [2], in assay [3], in [4], in assay [5] and in assay [6] was “inactive” each time. For the same compound, the Potency entry in assay [7], in [8], in [12], in [10] and in assay [11] was “inactive” in each case.
With `NC(=O)c1csc(C2OC(CO)C(O)C2O)n1` (stereo not given), the Potency entry in [1], in assay [2], in assay [3], in [4], in assay [5] and in assay [6] was “inactive” in each case. Moreover, the Potency entry in assay [7], in assay [8], in assay [9], in assay [10] and in assay [11] was “inactive” throughout.
Consider `CC/C=C/CC1=C(CCCCC(CCC(=O)O)OC(C)=O)CCC1=O` (stereo not given), for which the Potency entry in assay [1], in assay [2], in assay [3], in assay [4], in [5] and in [6] was “inactive” throughout. In addition, the Potency entry in [7], in [8], in assay [12], in assay [10] and in [11] was “inactive” each time.
As to `CC(C)c1nnc(-c2ccc(-c3ccccc3)nc2)n1-c1cccc2nonc12`, the Potency entry in assay [1], in [2], in assay [3], in assay [4], in assay [5] and in assay [6] was “inactive” throughout. Moreover, the Potency result in assay [7], in assay [8], in assay [12] and in assay [11] was “inactive” throughout.
As to `C/C=C/C=C/C(O)=C1\C(O)=C(C)C(=O)[C@@]2(C)OC(=O)[C@@](C)(NC(=O)/C=C/C(=O)O)[C@@H]12`, the Potency result in assay [1], in assay [2], in assay [3], in assay [4], in assay [5] and in [6] was “inactive” each time. The Potency result in assay [7], in [8], in assay [9], in [10] and in [11] was “inactive” each time.
Consider `CC(C)[C@@H](CS(=O)(=O)C(C)C)N1C(=O)[C@@](C)(CC(=O)O)C[C@H](c2cccc(Cl)c2)[C@H]1c1ccc(Cl)cc1`, for which the Potency result in [1], in assay [2], in [3], in assay [4], in [5] and in assay [6] was “inactive” throughout. Further, the Potency result in assay [7], in assay [8] and in assay [11] was “inactive” throughout. In addition, in assay [12], the Potency was 4.47 µM (active).
In the case of `CC1CC(O)/C=C/C(O)C(O)CC(=O)Cc2c(Cl)c(O)cc(O)c2C(=O)O1` (stereo not given), the Potency entry in assay [1], in assay [2], in assay [3], in assay [4], in [5] and in [6] was “inactive” in each case. Also, the Potency entry in assay [7], in [8], in assay [12], in [10] and in assay [11] was “inactive” throughout.
On to `O=C(CC1C(=O)Nc2ccccc21)OC[C@H]1O[C@@H](OCCc2ccc(O)cc2)[C@H](O)[C@@H](O)[C@@H]1O` (stereo not given in full), for which the Potency entry in assay [1], in [2], in [3], in [4], in assay [5] and in [6] was “inactive” in each case. For the same compound, the Potency result in [7], in [8], in assay [10] and in assay [11] was “inactive” in each case.
Take `COc1ccc([C@@]2(O)c3c(ccc(CC=C(C)C)c3O)NC(=O)[C@@H]2OC)cc1`: the Potency result in assay [1], in assay [2], in [3], in assay [4], in [5] and in [6] was “inactive” throughout. Moreover, the Potency result in assay [8], in assay [12], in assay [9], in assay [10] and in assay [11] was “inactive” throughout.
Take `C=C(C(=O)O)C1CC2=C(C)CCCC2(C)C[C@@H]1O` (stereo not given in full): the Potency result in [1], in [2], in [3], in [4], in assay [5] and in assay [6] was “inactive” in each case. The Potency result in assay [7], in assay [8], in assay [9], in [10] and in assay [11] was “inactive” in each case.
For `CC1CCC23COC(=O)C2=CC(O)CC3C1(C)CCC1=CC(O)OC1=O` (stereo not given), the Potency entry in [1], in assay [2], in assay [3], in [4], in assay [5] and in [6] was “inactive” each time. Further, the Potency result in assay [7], in [8], in assay [10] and in [11] was “inactive” in each case.
Turning to `O=C1CCC=CC1(O)C(=O)OCc1ccccc1O[C@@H]1O[C@H](CO)[C@@H](O)[C@H](O)[C@H]1O` (stereo not given in full), the Potency entry in assay [1], in assay [2], in assay [3], in assay [4], in assay [5] and in [6] was “inactive” in each case. Also, the Potency result in assay [8], in assay [9], in assay [10] and in [11] was “inactive” each time.
Turning to `Nc1ccccc1N`, the Potency was 10 µM (active) in assay [1]; 5.62 µM (active) in assay [2]; 7.94 µM (active) in assay [3]; 11.2 µM (active) in [4]; 12.6 µM (active) in assay [5]; 7.94 µM (active) in assay [6]. In addition, the Potency in assay [8] was 10 µM (active); in [12] it was 14.1 µM (active); in assay [9] it was 12.6 µM (active); in [10], 12.6 µM (active).
On to `CC(=O)N1CCN(Cc2ccc([C@H](C)Nc3nccc(N4C(=O)OC[C@@H]4C(C)C)n3)cc2)CC1`, for which the Potency result in assay [1], in [2], in assay [3], in assay [4], in [5] and in [6] was “inactive” each time. Besides, the Potency entry in assay [8], in [9], in [10] and in assay [11] was “inactive” each time.
Consider `CC(CCC1(O)OC2CC3C4CCC5CC(O[C@@H]6O[C@H](CO)[C@@H](O)[C@H](O)[C@H]6O[C@@H]6O[C@@H](C)[C@H](O)[C@@H](O)[C@H]6O)C(O)CC5(C)C4CCC3(C)C2C1C)CO[C@@H]1O[C@H](CO)[C@@H](O)[C@H](O)[C@H]1O` (stereo not given in full), for which the activity change, negative = cytotoxicity in [1] was 3.88% [at 11.6 µM]; in [2], -13.8% [at 11.6 µM]; in assay [3] it was -0.222% [at 11.6 µM]; in [4], -3.1% [at 11.6 µM]; in assay [5], 3.09% [at 11.6 µM]; in assay [6] it was 17.8% [at 11.6 µM]. Besides, the activity change, negative = cytotoxicity in assay [7] is -0.873% [at 11.6 µM]; in assay [8], 22.7% [at 11.6 µM]; in assay [9] it was 3.64% [at 11.6 µM]; in assay [10] it was 6.58% [at 11.6 µM]; in assay [11] it was 18.3% [at 11.6 µM].
With `O=C1OCc2cc3cccc(O[C@@H]4O[C@H](CO)[C@@H](O)[C@H](O)[C@H]4O)c3c(O)c21`, the Potency entry in [1], in assay [2], in assay [3], in [4], in assay [5] and in [6] was “inactive” throughout. Moreover, the Potency entry in assay [7], in assay [12], in assay [9], in assay [10] and in assay [11] was “inactive” in each case.
